Source: PubChem (National Center for Advancing Translational Sciences (NCATS))
G9a block: blocks human histone lysine methyltransferase G9a; actives 8.8% (n = 350,000); Potency, µM (top dose mostly 102 µM), for the others: at the highest dose activity, negative = inhibition, usual class: inhibitors; G9a H3K9 monomethylation, AlphaScreen, 2 h; Q96KQ7; AID 504332; further: potency means the concentration at half of the fitted maximal effect; on the % scale 0 is the no-effect control and ±100 the full control effect; nearly all actives have a fitted effect of over 75% in size
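Chemiluminescent proximity detection of H3K9 monomethylation, read after 10 min bead incubation in the dark. Reaction: 20 nM G9a, 500 nM biotin-H3K9 peptide, 20 uM SAM cofactor, 2 h, room temperature, following 15 min enzyme-compound preincubation.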
HP1b chromo inh: inhibitors of HP1-beta chromodomain binding to methylated histone tails; actives 0.56% (n = 390,000); P83916; AlphaScreen HP1-beta / biotin-H3K9me3 peptide binding; Potency, µM (doses to about 114 µM), for the others: at the highest dose activity change, negative = inhibition, most hits filed as inhibitors; further: potency means the concentration at half of the fitted maximal effect; nearly all actives have a fitted effect of over 70% in size
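HP1-beta protein (50 nM final) preincubated 30 min at room temperature with biotinylated H3(1-18)K9me3 peptide (50 nM) in PBS pH 7.4, 0.01% Tween-20, then compound added for 30 min. AlphaScreen streptavidin donor/nickel chelate acceptor beads (10 ug/mL final), 30 min dark, luminescence read.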
Six1-Eya2 blk: blocks human Six1 binding to Eya2. AlphaScreen GST-Six1/His-Eya2 binding, biochemical; stronger effect = lower value. activity change, % (test concentration not listed). actives 0.56% (n = 360,000); in the data active means activity change below about -65%; inconclusive means mostly about -30% to -63%; further: on the % scale 0 is the no-effect control and ±100 the full control effect
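Homogeneous AlphaScreen proximity assay pairing GST-Six1 with His-tagged Eya2 (added as 5X mix: 250 nM and 500 nM) in 50 mM Tris pH 8.0, 300 mM NaCl, 1 mM TCEP. Glutathione donor and nickel acceptor beads; 1 h, 37 °C, dark.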
BAZ2B inh: blocks human BAZ2B; AlphaScreen BAZ2B-H3K14Ac peptide displacement; actives 4.4% (n = 360,000); Potency, µM (titrated, usually from 114 µM), without a hit: top-dose activity change, negative = inhibition, usual class: inhibitors; Q9UIF8; AID 504333; further: potency means the concentration at half of the fitted maximal effect; on the % scale 0 is the no-effect control and ±100 the full control effect; nearly all actives have a fitted effect of over 60% in size
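BAZ2B 50 nM plus b-H3(5-23)K14Ac 50 nM, PBS pH 7.4/0.01% Tween-20, 30 min RT; compound added (max 110 uM), 30 min RT; streptavidin donor/Ni-chelate acceptor beads 10 ug/mL final, 20 min dark; AlphaScreen read.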
CtBP-E1A blk: blocks the CtBP interaction with E1A; activity change, % (test concentration not listed); actives 0.49% (n = 340,000); AlphaScreen GST-E1A/His-CtBP binding, 1536-well; stronger effect = lower value; in the data active means activity change below about -65%; inconclusive means mostly about -30% to -63%; further: on the % scale 0 is the no-effect control and ±100 the full control effect
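Homogeneous bead-based format: GST-tagged E1A captured on glutathione donor beads, His-tagged CtBP on nickel acceptor beads; compounds precede bead addition by 2 h at 37 °C.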
JMJD2A Tudor inh: JMJD2A Tudor domain (human) inhibition; O75164; AlphaScreen JMJD2A-Tudor / H3K4me3 peptide binding; Potency, µM (highest dose often 114 µM), for inactives: at the highest dose activity change, negative = inhibition, usual class: inhibitors; actives 4.4% (n = 390,000); AID 504339; further: potency means the concentration at half of the fitted maximal effect; on the % scale 0 is the no-effect control and ±100 the full control effect; nearly all actives have a fitted effect of over 50% in size
Target sequence (O75164 whole entry, looked up, the tested form may be a part): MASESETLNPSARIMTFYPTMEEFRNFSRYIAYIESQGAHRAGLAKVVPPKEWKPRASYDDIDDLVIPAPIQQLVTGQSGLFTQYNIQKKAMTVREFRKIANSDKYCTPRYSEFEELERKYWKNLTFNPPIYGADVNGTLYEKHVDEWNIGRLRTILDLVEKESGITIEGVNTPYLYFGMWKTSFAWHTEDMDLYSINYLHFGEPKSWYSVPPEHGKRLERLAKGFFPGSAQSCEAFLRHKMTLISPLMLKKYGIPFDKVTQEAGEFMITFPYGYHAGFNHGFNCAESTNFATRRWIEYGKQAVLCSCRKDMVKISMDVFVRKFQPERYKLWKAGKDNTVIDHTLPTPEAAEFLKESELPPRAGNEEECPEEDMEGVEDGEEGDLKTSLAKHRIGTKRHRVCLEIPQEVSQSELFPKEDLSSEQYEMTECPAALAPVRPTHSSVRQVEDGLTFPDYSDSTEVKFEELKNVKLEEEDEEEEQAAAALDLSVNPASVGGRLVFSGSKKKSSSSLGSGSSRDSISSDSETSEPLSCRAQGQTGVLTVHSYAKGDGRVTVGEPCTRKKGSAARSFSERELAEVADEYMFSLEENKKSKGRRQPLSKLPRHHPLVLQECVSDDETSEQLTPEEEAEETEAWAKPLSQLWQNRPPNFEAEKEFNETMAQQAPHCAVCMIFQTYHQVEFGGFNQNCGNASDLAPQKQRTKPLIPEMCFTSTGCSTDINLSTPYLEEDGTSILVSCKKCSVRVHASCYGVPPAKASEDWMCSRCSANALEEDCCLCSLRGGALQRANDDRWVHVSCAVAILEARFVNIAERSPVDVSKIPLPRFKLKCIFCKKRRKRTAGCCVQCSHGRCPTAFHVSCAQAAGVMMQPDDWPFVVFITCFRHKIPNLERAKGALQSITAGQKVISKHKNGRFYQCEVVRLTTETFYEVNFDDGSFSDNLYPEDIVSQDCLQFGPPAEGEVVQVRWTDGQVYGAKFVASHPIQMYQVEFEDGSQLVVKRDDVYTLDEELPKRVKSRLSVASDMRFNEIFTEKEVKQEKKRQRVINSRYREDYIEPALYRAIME
The depositor's hits bear a star; u = inconclusive; x = no result shown; [ ] = another dose, or the depositor's remark. Shown are actives, neighbours in structure and some others; about 10% of the full set was active somewhere. Unless noted, the call rests on the fitted dose curve; in most records, active means well fitted inhibition curve with a large enough effect; inconclusive means small, poorly fitted or top-dose-only effect; inactive means no such curve, though single readings can be large or run the other way.

SMILES	G9a block	HP1b chromo inh	Six1-Eya2 blk	BAZ2B inh	CtBP-E1A blk	JMJD2A Tudor inh
O=[N+]([O-])c1ccc(O)c(-c2nc(-c3ccccc3)c(-c3cccs3)[nH]2)c1	35%[0.501 µM]	u	-2	35µM*	-6	45µM*
CC1CCC(C(C)C)C(=O)C1 (centres undefined)	30%[59 µM]	x	x	x	x	x
O=C(Nc1cc(C(=O)Nc2ccc(S(=O)(=O)O)cc2S(=O)(=O)O)cc(C(=O)Nc2ccc(S(=O)(=O)O)cc2S(=O)(=O)O)c1)Nc1cc(C(=O)Nc2ccc(S(=O)(=O)O)cc2S(=O)(=O)O)cc(C(=O)Nc2ccc(S(=O)(=O)O)cc2S(=O)(=O)O)c1	0.071µM*	x	x	x	x	x
COc1ccc(C)cc1N1C(=N)/C(=C2/Nc3ccccc3S2)C(c2ccccc2)C1=O (centres undefined)	10µM*	u	-8	u	-4	u
CC(C)OCCCNC(=O)CN1C(=O)/C(=C/c2ccccc2)Sc2ccccc21	-8%[59 µM]	16%	1	2%	2	-11%
Cc1ccc(N=C2NC(=O)CS2)cc1C	13%	18%	3	-25%	x	-9%
Cc1ccc(Nc2nc(C#N)nc(NC3CCCC3)n2)cc1	x	x	x	x	x	-16%
COc1ccc(NC2CCCN(C(=O)CCc3ccccc3F)C2)cc1 (centres undefined)	50µM*	6%	-10	-36%[57.1 µM]	-12	u
O=c1ccc(-c2ccc(S(=O)(=O)NCC3CCN(Cc4ccccc4F)CC3)s2)n[nH]1	16%	-7%	-84*	-31%	-88*	u
CCOc1ccc(Nc2nc(NCC3CCCO3)c3ccccc3n2)cc1 (centres undefined)	40µM*	2%	-13	32µM*	-27	u
COCCn1c(=N)c(C(=O)NC(C)c2ccccc2)cc2c(=O)n3cc(C)ccc3nc21 (centres undefined)	5%[59 µM]	35%	x	-1%	x	13%
CCN(c1ccc(NC(=O)COC(=O)CCc2cc(OC)c(OC)c(OC)c2)cc1)C(C)C	25µM*	u	-7	-38%	x	u
COc1ccc(-c2nn3c(-c4cc(-c5ccccc5)n[nH]4)nnc3s2)cc1OC	x	14%[57 µM]	x	x	x	-4%[57.1 µM]
CC(C)Cn1c(=O)c(-[n+]2ccccc2)c([O-])c2ccccc21	65%	40%	3	8%	-12	1%
Cc1ccc(OCC(O)CN2CCN(c3ccccn3)CC2)c(C)c1 (centres undefined)	50µM*	21%	-3	-26%	-13	-9%
Cc1sc2c3ccsc3ccc2[n+]1C	u	-20%	9	100µM*	-12	25µM*
CCOC(=O)C1=C(N)OC2=C(C(=O)CC(C)(C)C2)C1c1ccco1 (centres undefined)	22µM*	10%	2	-19%	-10	56µM*
CC(C)=CCOc1ccc(/C=C/C(=O)c2ccc(OCC=C(C)C)cc2OCC(=O)O)cc1	-2%[59 µM]	x	x	x	x	x
COc1ccc(C(=O)/C=C2\Sc3ccccc3N2C)cc1	u	85%	11	16%	4	30%
C[C@H](CO)N1C[C@H](C)[C@@H](CN(C)C(=O)Nc2ccc(C(F)(F)F)cc2)Oc2ccc(NC(=O)Cc3ccccc3)cc2C1=O	x	38%	-4	x	-1	-21%
COc1ccc(OC)c(-c2cc(C(=O)Nc3cnn(Cc4ccc(Cl)cc4Cl)c3)no2)c1	-40%[59 µM]	16%	x	1%	x	-5%
CC(=O)Nc1ccc(S(=O)(=O)NNC(=S)NCc2ccco2)cc1	32µM*	43%	25	-23%	12	u
CC1CCN(S(=O)(=O)c2ccc3nc(NCc4ccc(N(C)C)cc4)ccc3c2)CC1	10µM*	u	x	35µM*	x	14µM*
CC(C)(C)c1cc(Br)c(O)c(N=Nc2ccc(S(=O)(=O)N3CCOCC3)cc2)c1	14µM*	u	u	7.9µM*	u	5.6µM*
COC(=O)C(Sc1nc(C)cc(C)c1C#N)c1ccccc1 (centres undefined)	65%	53%	9	33%	6	32%
SMILES	G9a block	HP1b chromo inh	Six1-Eya2 blk	BAZ2B inh	CtBP-E1A blk	JMJD2A Tudor inh
COc1ccc(-n2c(CCC(=O)O)ccc2-c2ccccc2)cc1	50µM*	14%	-13	u	x	-20%
Cc1cc2n(n1)CCCN2C(=O)Nc1ccc(C)c(Cl)c1	-3%[59 µM]	29%	x	2%	x	4%
CC(C)CNC(=O)c1c(-c2ccccc2)c(-c2ccccc2)nn(C)c1=O	7%[59 µM]	43%	x	-4%	x	9%
Cc1ccc(S(=O)(=O)c2nc(NCc3ccc4c(c3)OCO4)sc2Cl)cc1	32µM*	5%	-14	-1%	-4	-30%
CCOC(=O)Cc1csc(N/N=C/c2ccc(Cl)cc2)n1	x	19%	6	-1%	-6	-8%
COc1ccc(CCC(=O)Nc2nc(-c3ccncc3)cs2)cc1	8.9µM*	x	x	-7%	x	x
Cc1cc(=O)n2nc(N(C)CC(=O)NCc3ccc(Cl)cc3)sc2n1	3%[59 µM]	26%	x	3%	x	-4%
COc1cc(C2NC(=O)NC(C)=C2C(=O)OCc2ccccc2)ccc1O (centres undefined)	3%	19%	-27	9%	5	-8%
Cn1c(=O)c2ncn(CC(=O)Nc3ccc(N4CCOCC4)cc3)c2n(C)c1=O	14µM*	12%	-1	-4%	-1	-6%
O=C(Nc1nnc(-c2ccc(F)cc2)o1)C1CCCN1S(=O)(=O)c1cccs1 (centres undefined)	u	35%	u	79µM*	-23	45µM*
O=[N+]([O-])c1ccc(O)c2ncccc12	u	-4%	-91*	3.5µM*	-96*	22µM*
CCOC(=O)c1ccc(NC(=S)NNC(=O)C2(C)CC2(Cl)Cl)cc1 (centres undefined)	10µM*	-2%	-1	11%	2	-18%
Cc1cc(CN(C)Cc2ccc(OCC(O)CN(C)Cc3ccccc3)cc2)on1 (centres undefined)	-25%	12%	-5	-15%	1	-26%
O=C(COC(=O)/C=C/c1cc(Br)ccc1F)Nc1ccc2[nH]c(=O)[nH]c2c1	u	20%	-11	0%	-11	-6%
CCOc1ccc(NC(=O)CCc2c(C)nc3cc(-c4ccc(Cl)cc4)nn3c2C)cc1	0.71µM*	19%	x	-19%	x	-13%
COC(=O)c1ccc(N2C(=O)CC(N(C)CCc3ccc(OC)c(OC)c3)C2=O)cc1 (centres undefined)	35µM*	39%	4	1%	-1	-8%
CCN(CC)CCNC(=O)CCn1c(=O)c2cccn2c2cccnc21	-32%[59 µM]	5%	x	-4%	x	-5%
CCCCC(=O)NC(c1cccs1)c1cc(Cl)c2cccnc2c1O (centres undefined)	u	49%	u	2%	x	-12%
CC[C@H](C)[C@H]1CNC(=O)C(=O)N1CC1CCN(CCCc2ccc(OC)c(OC)c2)CC1	x	-4%	0	x	-3	79µM*
